Conditions in all cases: 25 µM; exposure: 24-48 hpf
Experiment [1] concerns Danio rerio Tg(wt1b:EGFP) embryo, pronephros. Kind of experiment: glomerular separation, fold change vs DMSO control; higher = glomeruli further apart (abnormal). The method, boiled down: (§1)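 Each feature value is a fold change relative to the mean of same-day DMSO-treated embryos. Embryos of the Tg(wt1b:EGFP) zebrafish line, dechorionated, received 25 μM compound in 0.5% DMSO from 24 to 48 hpf at 28.5°C, in HEPES-buffered E3 with 0.003% PTU. Distances and angles were computed by a Fiji macro from 16 manually set reference points on maximum projections of dorsal pronephros images, and values beyond 2 SD of the feature mean were removed.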

For experiment [2] the test system is unchanged. Briefly: glomerular width (mean of left and right), fold change vs DMSO control; higher = wider glomerulus. The method, boiled down:
as §1

Experiment [3] shares this test system. Briefly: fraction of imaged embryos annotated as normal kidney; higher = less nephrotoxic; extreme values may be limits of the assay. An outline of the steps: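 Dechorionated Tg(wt1b:EGFP) zebrafish embryos were incubated with 25 μM compound in 0.5% DMSO, 5 mM HEPES-buffered E3 and 0.003% PTU from 24 to 48 hpf at 28.5°C. Pronephroi were then imaged by widefield fluorescence, and the fraction of embryos per treatment assigned by hand to the normal-kidney category is given.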

Experiment [4] shares this test system. Kind of experiment: pronephric angle neck segment to proximal convoluted tubule (mean of left and right), fold change vs DMSO control; higher = larger pronephric angle. An outline of the steps:
as §1

Where a name gives a salt, the structure may show the parent alone. ± gives the standard deviation or the standard deviation of the averaged measurements.

Consider `COC(=O)Nc1nc2ccc(SC(C)C)cc2[nH]1` [Methiazole], for which the glomerular separation in experiment [1] came to 3.98 ± 1.2. In experiment [2], this compound had a glomerular width of 0.49428 ± 0.00044. Also, in experiment [3], the “fraction of imaged embryos annotated as normal kidney” value (from here on “fraction of imaged embryos annotated”) came out at 0. The “pronephric angle neck segment” value in experiment [4] was 1.95 ± 0.046.

In experiment [1], `CN1CCCC(CC2c3ccccc3Sc3ccccc32)C1` (centres undefined) [Metixene hydrochloride] came in with a glomerular separation of 0.961 ± 0.25. Besides, the glomerular width in experiment [2] is 1 ± 0.021. In experiment [3], the “fraction of imaged embryos annotated” value amounted to 1. Further, the “pronephric angle neck segment” value in experiment [4] turned out to be 0.953 ± 0.044.

`C=CC(N)CCC(=O)O` (centres undefined) [Vigabatrin hydrochloride] returned a glomerular separation in experiment [1] of 0.956 ± 0.33. This compound displayed a glomerular width in experiment [2] of 1.129 ± 0.0097. Moreover, in experiment [3], the “fraction of imaged embryos annotated” value turned out to be 0.917. For the same compound, the “pronephric angle neck segment” value in experiment [4] turned out to be 1.05 ± 0.029.

`COc1cnc(NS(=O)(=O)c2ccc(N)cc2)nc1` [Sulfameter] yielded a glomerular separation in experiment [1] of 0.925 ± 0.34. Besides, the glomerular width in experiment [2] was found to be 1.01 ± 0.021. Moreover, the “fraction of imaged embryos annotated” value in experiment [3] was 0.833. For the same compound, the “pronephric angle neck segment” value in experiment [4] worked out at 0.9915 ± 0.0018.

As for `CC(C)(C(=O)c1cccnc1)c1cccnc1` [Metyrapone], in experiment [1], the glomerular separation amounted to 0.85 ± 0.27. Also, in experiment [2], the glomerular width turned out to be 0.961 ± 0.039. Besides, in experiment [3], the “fraction of imaged embryos annotated” value was determined as 0.9. Further, the “pronephric angle neck segment” value in experiment [4] came out at 1.03 ± 0.076.

`Cc1ccc(N(CC2=NCCN2)c2cccc(O)c2)cc1` [Phentolamine hydrochloride] came in with a glomerular separation in experiment [1] of 1.13 ± 0.33. Besides, the glomerular width in experiment [2] was 1.08 ± 0.02. Moreover, the “fraction of imaged embryos annotated” value in experiment [3] came out at 0.667. Also, in experiment [4], the “pronephric angle neck segment” value worked out at 0.994 ± 0.018.

`C[C@]12C[C@H](O)[C@H]3[C@@H](CCC4=CC(=O)CC[C@@]43C)[C@@H]1CC[C@@H]2C(=O)CO` [Corticosterone] displayed a glomerular separation in experiment [1] of 1.36 ± 0.4. For the same compound, the glomerular width in experiment [2] came out at 1.13 ± 0.026. In addition, the “fraction of imaged embryos annotated” value in experiment [3] worked out at 0.417. In experiment [4], the “pronephric angle neck segment” value was found to be 1.01 ± 0.019.

In the case of `CC(C)(CO)C(O)C(=O)NCCCO` (centres undefined) [Panthenol (D)], the glomerular separation in experiment [1] was found to be 0.954 ± 0.35. The compound also displayed a glomerular width in experiment [2] of 1.001 ± 0.0062. Further, the “fraction of imaged embryos annotated” value in experiment [3] turned out to be 0.75. In addition, the “pronephric angle neck segment” value in experiment [4] came out at 1.008 ± 0.005.

For `Nc1nc2[nH]cc(CCc3ccc(C(=O)N[C@@H](CCC(=O)O)C(=O)O)cc3)c2c(=O)[nH]1` [Pemetrexed disodium], the glomerular separation in experiment [1] came out at 0.831 ± 0.39. In experiment [2], this compound yielded a glomerular width of 1.08 ± 0.041. Further, in experiment [3], the “fraction of imaged embryos annotated” value came out at 0.833. The “pronephric angle neck segment” value in experiment [4] turned out to be 0.972 ± 0.057.

The compound `CCOC(=O)C1=C(C)NC(C)=C(C(=O)OC)C1c1cccc([N+](=O)[O-])c1` (centres undefined) [Nitrendipine] had a glomerular separation in experiment [1] of 5.49 ± 1. In experiment [2], the glomerular width came out at 0.6357 ± 0.0031. Also, the “fraction of imaged embryos annotated” value in experiment [3] turned out to be 0. Further, the “pronephric angle neck segment” value in experiment [4] was found to be 1.29 ± 0.044.

In experiment [1], `NC[C@@H]1O[C@@H](O[C@H]2[C@H](O)[C@@H](O[C@H]3O[C@H](CO)[C@@H](O)[C@H](N)[C@H]3O)[C@H](N)C[C@@H]2N)[C@@H](O)[C@H](O)[C@H]1O` [Kanamycin A sulfate] came in with a glomerular separation of 1.07 ± 0.33. Besides, the glomerular width in experiment [2] was 1.01 ± 0.046. The “fraction of imaged embryos annotated” value in experiment [3] was found to be 0.667. Also, the “pronephric angle neck segment” value in experiment [4] was found to be 1.01 ± 0.052.

`CC(=O)N1CCN(c2ccc(OCC3COC(Cn4ccnc4)(c4ccc(Cl)cc4Cl)O3)cc2)CC1` (centres undefined) [Ketoconazole] showed a glomerular separation in experiment [1] of 0.931 ± 0.28. Further, the glomerular width in experiment [2] stood at 1.01 ± 0.082. For the same compound, the “fraction of imaged embryos annotated” value in experiment [3] turned out to be 0.75. In addition, the “pronephric angle neck segment” value in experiment [4] stood at 0.994 ± 0.04.

Turning to `CN1CCCCC1CCN1c2ccccc2Sc2ccc([S+](C)[O-])cc21` (centres undefined) [Mesoridazine besylate], the glomerular separation in experiment [1] was found to be 1.4 ± 1. In experiment [2], this compound registered a glomerular width of 0.916 ± 0.033. Moreover, the “fraction of imaged embryos annotated” value in experiment [3] amounted to 0.833. Also, in experiment [4], the “pronephric angle neck segment” value came out at 1.02 ± 0.033.

`Cc1c(N(C)C)c(=O)n(-c2ccccc2)n1C` [Amidopyrine] returned a glomerular separation in experiment [1] of 0.645 ± 0.17. This compound yielded a glomerular width in experiment [2] of 1 ± 0.0092. Further, in experiment [3], the “fraction of imaged embryos annotated” value worked out at 0.917. The “pronephric angle neck segment” value in experiment [4] was 1.01 ± 0.033.

In turn, `COC(=O)[C@H]1[C@H]2C[C@@H]3c4[nH]c5cc(OC)ccc5c4CCN3C[C@H]2C[C@@H](OC(=O)c2cc(OC)c(OC)c(OC)c2)[C@@H]1OC` [Reserpine] yielded a glomerular separation in experiment [1] of 0.705 ± 0.29. The same compound came in with a glomerular width in experiment [2] of 0.995 ± 0.061. In addition, the “fraction of imaged embryos annotated” value in experiment [3] stood at 0.917. Moreover, the “pronephric angle neck segment” value in experiment [4] is 1.0157 ± 3.5e-05.

Turning to `CC(=O)Nc1c(I)c(NC(C)=O)c(I)c(C(=O)O)c1I` [Diatrizoic acid dihydrate], in experiment [1], the glomerular separation worked out at 1.34 ± 0.56. This compound displayed a glomerular width in experiment [2] of 1.03 ± 0.016. Also, the “fraction of imaged embryos annotated” value in experiment [3] was found to be 0.583. Further, the “pronephric angle neck segment” value in experiment [4] is 1.05 ± 0.033.

For `Nc1cc(N2CCCCC2)nc(N)[n+]1[O-]` [Minoxidil], the glomerular separation in experiment [1] was determined as 0.953 ± 0.24. Also, the glomerular width in experiment [2] was determined as 1.05 ± 0.053. In addition, the “fraction of imaged embryos annotated” value in experiment [3] was found to be 0.917. The “pronephric angle neck segment” value in experiment [4] was 0.99 ± 0.065.

`CN1C(=O)CC(c2ccccc2)C1=O` (centres undefined) [Phensuximide] displayed a glomerular separation in experiment [1] of 0.924 ± 0.43. Also, the glomerular width in experiment [2] was found to be 0.9434 ± 0.0058. For the same compound, the “fraction of imaged embryos annotated” value in experiment [3] amounted to 0.889. Further, in experiment [4], the “pronephric angle neck segment” value is 0.997 ± 0.013.

`C[C@H](CCC(=O)O)[C@H]1CC[C@H]2[C@@H]3C(=O)C[C@@H]4CC(=O)CC[C@]4(C)[C@H]3CC(=O)[C@]12C` [Dehydrocholic acid] registered a glomerular separation in experiment [1] of 0.9 ± 0.25. Besides, in experiment [2], the glomerular width came out at 0.978 ± 0.07. For the same compound, the “fraction of imaged embryos annotated” value in experiment [3] turned out to be 0.833. Besides, the “pronephric angle neck segment” value in experiment [4] was found to be 0.984 ± 0.029.

For `CN[C@@H]1[C@H](O)[C@H](NC)[C@H]2O[C@@]3(O)C(=O)C[C@@H](C)O[C@H]3O[C@@H]2[C@H]1O` [Spectinomycin dihydrochloride], in experiment [1], the glomerular separation came to 0.786 ± 0.48. Besides, in experiment [2], the glomerular width was found to be 1.07 ± 0.021. Moreover, in experiment [3], the “fraction of imaged embryos annotated” value came to 0.909. For the same compound, the “pronephric angle neck segment” value in experiment [4] was found to be 0.9719 ± 0.0052.

In the case of `NCCc1c[nH]cn1` [Histamine dihydrochloride], the glomerular separation in experiment [1] is 1.1 ± 0.25. The compound also displayed a glomerular width in experiment [2] of 0.9518 ± 0.0028. In addition, the “fraction of imaged embryos annotated” value in experiment [3] amounted to 0.833. Moreover, the “pronephric angle neck segment” value in experiment [4] came out at 1.03 ± 0.03.

`NC1CCN(c2c(F)cc3c(=O)c(C(=O)O)cn(C4CC4)c3c2Cl)C1` (centres undefined) [Clinafloxacin] registered a glomerular separation in experiment [1] of 1.2 ± 0.45. In experiment [2], the glomerular width was determined as 1.03 ± 0.087. In addition, the “fraction of imaged embryos annotated” value in experiment [3] was determined as 1. Also, the “pronephric angle neck segment” value in experiment [4] amounted to 0.962 ± 0.038.

In experiment [1], `CS(=O)(=O)c1ccc([C@@H](O)[C@@H](CO)NC(=O)C(Cl)Cl)cc1` [Thiamphenicol] registered a glomerular separation of 0.938 ± 0.22. For the same compound, the glomerular width in experiment [2] came out at 1.03 ± 0.024. Moreover, in experiment [3], the “fraction of imaged embryos annotated” value worked out at 1. Besides, the “pronephric angle neck segment” value in experiment [4] came out at 0.978 ± 0.025.

With `Cc1cc(-n2c(=O)[nH]c(=O)n(C)c2=O)ccc1Oc1ccc(SC(F)(F)F)cc1` [Toltrazuril], the glomerular separation in experiment [1] was 1.34 ± 0.62. For the same compound, in experiment [2], the glomerular width turned out to be 0.8688 ± 0.0053. For the same compound, the “fraction of imaged embryos annotated” value in experiment [3] stood at 0.5. In addition, the “pronephric angle neck segment” value in experiment [4] was determined as 1.09 ± 0.045.

Turning to `Clc1ccc(C(Cn2ccnc2)OCc2ccsc2Cl)c(Cl)c1` (centres undefined) [Tioconazole], the glomerular separation in experiment [1] was 1.29 ± 0.51. Besides, the glomerular width in experiment [2] came to 0.965 ± 0.013. Besides, the “fraction of imaged embryos annotated” value in experiment [3] was found to be 0.417. The “pronephric angle neck segment” value in experiment [4] worked out at 1.21 ± 0.085.

In turn, `O=C(O)CCc1nc(-c2ccccc2)c(-c2ccccc2)o1` [Oxaprozin] showed a glomerular separation in experiment [1] of 4.33 ± 1.5. This compound also had a glomerular width in experiment [2] of 0.672 ± 0.032. In addition, the “fraction of imaged embryos annotated” value in experiment [3] came out at 0. The “pronephric angle neck segment” value in experiment [4] came out at 1.87 ± 0.14.

The values above are taken from the supplement of paper PMC7366291.
